# Screening results deposited in PubChem by National Center for Advancing Translational Sciences (NCATS).
# DT40 TDP1 no CPT = qHTS for Inhibitors of human tyrosyl-DNA phosphodiesterase 1 (TDP1): qHTS in cells in absence of CPT. Potency, µM (highest dose often 46.2 µM), inactives show top-dose activity change, negative = growth inhibition, hits mostly inhibitors. DT40 Tdp1-/- hTDP1 cells, no CPT, ATP luminescence, 48 h. actives 15% (n = 420,000); also: potency is read from the fitted curve at half-maximal effect; nearly all actives have a fitted effect of over 55% in size
#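 DT40 Tdp1-/-;hTDP1 cells, no CPT (DMSO vehicle only), 400 cells/well; compounds pin-transferred; ≥48 hr, 37 °C; CellTiter-Glo 30 min RT dark, luminescence read.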
# ELG1 repair inh = blocks ELG1-dependent DNA repair in HEK293T cells. Potency, µM (top dose mostly 46.1 µM), without a hit: at the highest dose activity change, negative = inhibition, usual class: inhibitors. actives 2.3% (n = 330,000). HEK293T ELG1-luciferase reporter, luminescence, 16 h; DNA damage induced by 5-fluorouridine; also: potency is read from the fitted curve at half-maximal effect; nearly all actives have a fitted effect of over 55% in size
#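 5-Fluorouridine DNA damage + compound/DMSO, 2,000 cells/well, 16 h, 37 °C/5% CO2. ONE-Glo, 30 min RT, luminescence. Readout = decrease in reporter signal.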
# IL-1B inflam inh = inhibitors of inflammasome signaling (IL-1 beta secretion); AID 743279; activity change, % at 57.5 µM; THP-1 LPS/ATP IL-1B secretion, AlphaLISA, 16 h; hits give low values; actives 4.7% (n = 360,000); in the data active = activity change below about -50%; inconclusive = mostly about -30% to -49%
#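 THP-1 cells pretreated 1 hr with compounds (up to 57.5 uM final), then stimulated with LPS (250 ng/mL final) plus ATP (1.25 mM final); secreted IL-1B measured by AlphaLISA after 16 hr, decreased signal indicating inhibition.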
# DT40 TDP1 CPT = DT40-hTDP1 cell growth loss with CPT; chicken DT40 Tdp1-/-;hTDP1 cells + 20 nM CPT, ATP luminescence, 48 h; Potency, µM (top dose mostly 46.2 µM), without a hit: at the top dose activity change, negative = growth inhibition, hits mostly inhibitors; actives 12% (n = 420,000); also: potency is read from the fitted curve at half-maximal effect; nearly all actives have a fitted effect of over 55% in size
#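 Chicken DT40 Tdp1-/- cells stably complemented with human TDP1 were seeded at 400 cells/well in medium containing 20 nM camptothecin, exposed to pin-transferred compounds, and grown at 37 °C for at least 48 hr. Viability was read as ATP luminescence.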
# HT1080 IDH1KD tx = HT-1080 IDH1 knockdown cell toxicity (counter line); HT-1080 IDH1 knockdown viability, ATP luminescence, 48 h; Potency, µM (highest dose often 46.1 µM), without a hit: at the top dose activity, negative = toxicity, actives largely listed as cytotoxic; AID 686971; actives 2% (n = 360,000);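 also: potency is read from the fitted curve at half-maximal effect; 0% = DMSO wells and -100% = cell-free medium wells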
#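 Assay cells: HT-1080 with IDH1 knockdown, 750 per well, RPMI/5% FBS. Exposure: 48 h at 37 °C following 2 h pre-incubation. Read: CellTiter-Glo luminescence; fitted concentration-response, curve class assigned.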
# HT1080NT lethal = kills 2HG-producing HT-1080-NT fibrosarcoma cells | HT-1080-NT fibrosarcoma viability, CellTiter-Glo ATP luminescence, 48 h | Potency, µM (top dose mostly 46.1 µM), inactives show top-dose activity, negative = less viability, most hits filed as cytotoxic | actives 1.6% (n = 360,000) | AID 686970;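 also: NT is the 2HG producing partner of a matched IDH1 knockdown line; potency is read from the fitted curve at half-maximal effect; 0% = DMSO-treated cells and -100% = media-only wells without cells; nearly all actives have a fitted effect of over 55% in size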
#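 Viability by CellTiter-Glo luminescence after 48 h compound exposure at 37C of HT-1080-NT cells (750/well, RPMI, 5% FBS). % activity scaled between DMSO wells and medium-only wells, then curve-fitted and categorized by curve class.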
# An asterisk follows results filed as active; ? = inconclusive; · = no result shown; [ ] = dose if it differs, or a comment. In the library only some 19% were active in any assay of this set; here they are far more common. Unless noted, calls follow the shape of the dose curve; as a rule, active = well fitted curve in the direction sought with a large enough effect; inconclusive = small, poorly fitted or top-dose-only effect, or another doubt; inactive = no such curve, though single readings can be large; an effect the other way counts as inactive or inconclusive. Unless noted, % is scaled to controls: 0 for no effect and ±100 for the full control effect.
SMILES,DT40 TDP1 no CPT,ELG1 repair inh,IL-1B inflam inh,DT40 TDP1 CPT,HT1080 IDH1KD tx,HT1080NT lethal
COc1cc(C(=O)OCc2ccc(C)cc2)cc(NC(=O)c2cccs2)c1OC,?,21µM*,0,?,16%,22%
COc1ccc(N2CC(NC(=O)NCCC(C)C)CC2=O)cc1 (stereo not drawn),-21%,-3%,-65*,?,-4%,-1%
CCn1c(=O)c2cc(C(=O)N(C)CC(OC)OC)sc2c2ccccc21,?,2%,11,?,0%,-2%
Cc1cccc(C)c1NC(=O)C1(C)CSCC(=O)N1C1CCN(Cc2ccccc2)CC1 (stereo not drawn),6%,·,12,-2%,22%,9%
CC(C)C[C@@H](CN1CCC[C@@H]1CN1C(=S)NC[C@@H]1Cc1ccccc1)N1C[C@H](Cc2ccc(O)cc2)N(CC2CCCCC2)C1=S,23µM*,·,8,?,1%,1%
CCCCNC(=O)[C@H]1C[C@H]1[C@@H](O)[C@H](CO)NC(=O)[C@H](COCc1ccccc1)NC(=O)OC(C)(C)C,-3%,6%,1,-20%,8%,10%
Cc1ccc(C(=O)Cn2c(C(=O)/C=C/c3ccccc3)nc3ccccc32)cc1,16µM*,17%,?,16µM*,?,?
C/C(=N\NC(=O)c1ccncc1)c1cccc(NC(=O)c2ccc(Cl)s2)c1,-13%,?,-11,?,-4%,-10%
O=C(Nc1ccccc1)c1nn(-c2ccccc2)c(=O)cc1C(F)(F)F,-26%,6%,15,?,17%,11%
Cc1ccc(-c2c(CN3CCN(c4cccc(C)c4)C(C)C3)csc2C)cc1 (stereo not drawn),16µM*,·,·,?,·,·
Cc1cccc(NCc2ccc(N(C)C)cc2)n1,-28%,?,-15,?,28%,22%
CC1CCCCC1NC(=O)C1CCC(CNS(=O)(=O)c2cccc3cccnc23)CC1 (stereo not drawn),?,-8%,35,?,7%,0%
Cc1nn(Cc2ccc(Cl)cc2)c(C)c1NC(=O)/C=C/c1cnn(C)c1,?,-29%,0,?,1%,0%
COc1cc(O)c(C(=O)c2ccccc2)cc1O,4.6µM*,·,·,4.1µM*,·,·
O=C(Nc1nnc(-c2cccs2)o1)c1cccc(F)c1,7.3µM*,·,65,4.6µM*,?,-23%
Cc1ccc(-c2ccc(/C=N\NC(=O)c3cc4c(ccc5ccccc54)o3)o2)cc1[N+](=O)[O-],9.2µM*,?,25,10µM*,24%,?
CC(C)C(=O)Nc1ccc(C(=O)NNC(=S)NC(=O)c2ccco2)cc1,?,-14%,15,?,-24%,-15%
CCN(C(=O)c1coc(=O)c(Br)c1)c1ccc2c(c1)OCO2,1µM*,26%,-11,1.5µM*,?,?
COc1ccc(OC)c(-c2nc(C(=O)NC3CCN(Cc4ccccc4)CC3)cc3c2[nH]c2ccccc23)c1,12µM*,-18%,-15,10µM*,?,?
COc1ccc(/C=C/C(=O)Nc2ccc(S(=O)(=O)N3CCOCC3)cc2)c(OC)c1,18µM*,23µM*,-13,?,-1%,-12%
Cn1cc(-c2coc3c(C(=O)NCc4ccco4)cccc23)cn1,?,·,-13,?,-1%,?
O=C(NC(=S)NC1CCN(Cc2ccccc2)CC1)c1ccc(F)cc1,15µM*,-23%,-26,?,0%,-2%
C1=CC(c2cc3ccccc3o2)OC(CCc2ccccc2)C1 (stereo not drawn),-10%,10%,35,-12%,-8%,-4%
COc1cccc2cc(/C(=N/O)c3ccccc3)oc12,-15%,?,-1,-18%,-3%,-5%
COc1cc(/C=N/NC(N)=S)ccc1OCc1ccc(C)cc1,10µM*,?,-19,5.2µM*,?,?
SMILES,DT40 TDP1 no CPT,ELG1 repair inh,IL-1B inflam inh,DT40 TDP1 CPT,HT1080 IDH1KD tx,HT1080NT lethal
Cc1noc(C)c1S(=O)(=O)N1CCC(C(=O)NC2CCN(Cc3ccccc3)CC2)CC1,11µM*,?,-7,?,?,-12%
O=C(Nc1cccc(C(F)(F)F)c1)c1cc(CN2CCOCC2)on1,?,·,·,-12%,·,·
CCN(CC)S(=O)(=O)c1cc(NC(=O)CSc2nc3c(cc2C#N)C(=O)CC(C)(C)C3)ccc1C,18µM*,21µM*,-57*,?,?,?
CCC1=NN2C(=N)/C(=C\c3cccn3-c3ccc(Cl)cc3)C(=O)N=C2S1,-15%,?,0,18%,-7%,15%
N#Cc1nc(Cl)c(Cl)c(NN)c1Cl,-15%,-2%,-54*,-1%,-13%,-20%
CC(O)(c1ccccc1)[N+]1(CC(=O)c2ccccc2)C=CC=C1 (stereo not drawn),-15%,·,·,-21%,·,·
Cc1ccc(S(=O)(=O)c2cnc(-c3ccccc3)[nH]c2=O)cc1,-1%,·,·,0%,2%,21%
CCC(=O)Nc1nc(-c2ccc3c(c2)CC(C)N3S(C)(=O)=O)cs1 (stereo not drawn),16µM*,?,-16,?,-11%,-10%
CCCSCCCNC(=O)c1ccc2nc(Cc3ccccc3)oc2c1,-21%,·,·,-28%,·,·
NC/C=C\C(=O)O,0%,·,·,-1%,·,·
O=C(C[n+]1ccccc1)Nc1ccc(Oc2ccccc2)cc1,?,-8%,?,12µM*,-17%,-16%
CC(C)Cc1nnc(NC(=O)c2ccc3c(c2)OCCO3)s1,-2%,?,-5,-23%,15%,16%
CN(C)CCNC(=O)c1cccc2nc3cccc(F)c3nc12,0.26µM*,·,-116*,0.082µM*,7.3µM*,?
